Laboratory results as given in PubChem BioAssay (NCI).
Values joined by “and” are separate entries in the source; they are usually repeats but may differ in a detail not shown here. Identical values can stand only once. The panel holds about 83,000 compounds, 20% with a hit somewhere; the sample as a whole holds those more often.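 For each line, cells grew in 96-well plates with the test compound present at a single concentration for 48 hours.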 Active and inactive are the calls of the source. Rule for the calls: active = growth percent below 10; inactive = the rest.

Tests used:
Assay in all cases: NCI-60 one-dose screen, 48 h (100 = growth as untreated, 0 = no growth, -100 = all killed)
Details in all cases: 10 µM unless noted
NCI-H23 lung = tested on: NCI-H23 lung
NCI-H226 lung = tested on: NCI-H226 lung
NCI-H322M lung = tested on: NCI-H322M lung
HOP-62 NSCLC = tested on: HOP-62 NSCLC
NCI-H460 lung = tested on: NCI-H460 lung
HOP-92 NSCLC = tested on: HOP-92 NSCLC
NCI-H522 lung = tested on: NCI-H522 lung
A549/ATCC NSCLC = tested on: A549/ATCC NSCLC
786-0 renal = tested on: 786-0 renal
COLO 205 colon = tested on: COLO 205 colon
DU-145 prostate = tested on: DU-145 prostate
K-562 leukemia = tested on: K-562 leukemia
MALME-3M melanoma = tested on: MALME-3M melanoma
MDA-MB-231 breast = tested on: MDA-MB-231 breast
RXF 393 renal = tested on: RXF 393 renal
SF-268 CNS = tested on: SF-268 CNS
SF-295 CNS = tested on: SF-295 CNS
SF-539 CNS = tested on: SF-539 CNS
UACC-257 melanoma = tested on: UACC-257 melanoma
M14 melanoma = tested on: M14 melanoma

For `CC(C)C[C@H](NC(=O)[C@@H]1CCCCCCCCCCC(=O)N[C@@H](CC(=O)N2CCC[C@@H]2C2CCCC2)C(=O)N1)B(O)O`, the growth (NCI-H23 lung) was -83.3% (active), the growth (NCI-H226 lung) was -33.3% (active) and the growth (NCI-H322M lung) was -59.8% (active). For the same compound, the growth (HOP-62 NSCLC) was -14.7% (active), the growth (NCI-H460 lung) was 0.61% (active) and the growth (HOP-92 NSCLC) was -63.2% (active). For the same compound, the growth (NCI-H522 lung) was -49.1% (active), the growth (A549/ATCC NSCLC) was 1.48% (active) and the growth (786-0 renal) was -43.8% (active). For the same compound, the growth (COLO 205 colon) was -64.6% (active), the growth (DU-145 prostate) was 6.72% (active) and the growth (K-562 leukemia) was 0.735% (active). The growth (MALME-3M melanoma) was -75.1% (active), the growth (MDA-MB-231 breast) was -72.4% (active) and the growth (RXF 393 renal) was -84.8% (active). The growth (SF-268 CNS) was 4.67% (active), the growth (SF-295 CNS) was -93.4% (active) and the growth (SF-539 CNS) was -44.8% (active). For the same compound, the growth (UACC-257 melanoma) was -31% (active) and the growth (M14 melanoma) was -48.2% (active).
With `CN(C)c1nc(NCCNS(=O)(=O)c2ccc(C(=O)/C=C/c3ccc(Cl)cc3)cc2)nc(N2CCOCC2)n1` the growth (NCI-H23 lung) was 9.4% (active), the growth (NCI-H226 lung) was 74.9% (inactive) and the growth (NCI-H322M lung) was 81.2% (inactive). The growth (HOP-62 NSCLC) was 74.8% (inactive), the growth (NCI-H460 lung) was 50.7% (inactive) and the growth (HOP-92 NSCLC) was 67.9% (inactive). The growth (NCI-H522 lung) was 25% (inactive), the growth (A549/ATCC NSCLC) was 12% (inactive) and the growth (786-0 renal) was -41.6% (active). The growth (COLO 205 colon) was 21.1% (inactive), the growth (DU-145 prostate) was 6.95% (active) and the growth (K-562 leukemia) was -6.36% (active). The growth (MALME-3M melanoma) was 89.2% (inactive), the growth (MDA-MB-231 breast) was 15.7% (inactive) and the growth (RXF 393 renal) was -59.3% (active). The growth (SF-268 CNS) was 57.8% (inactive), the growth (SF-295 CNS) was 55.5% (inactive) and the growth (SF-539 CNS) was -67.5% (active). For the same compound, the growth (UACC-257 melanoma) was 71.5% (inactive) and the growth (M14 melanoma) was -20.2% (active).
With `C=CCn1c(O)c(N=Nc2nc(-c3cc4ccccc4oc3=O)cs2)c2ccccc21` the growth (NCI-H23 lung) was 35.4% (inactive), the growth (NCI-H226 lung) was 74.2% (inactive) and the growth (NCI-H322M lung) was 101% (inactive). The growth (HOP-62 NSCLC) was 80.8% (inactive), the growth (NCI-H460 lung) was 18.3% (inactive) and the growth (HOP-92 NSCLC) was 85% (inactive). For the same compound, the growth (NCI-H522 lung) was 58.3% (inactive), the growth (A549/ATCC NSCLC) was 24.7% (inactive) and the growth (786-0 renal) was 47.3% (inactive). The growth (COLO 205 colon) was 18.1% (inactive), the growth (DU-145 prostate) was 74.1% (inactive) and the growth (K-562 leukemia) was 107% (inactive). The growth (MALME-3M melanoma) was 104% (inactive), the growth (MDA-MB-231 breast) was -24.9% (active) and the growth (RXF 393 renal) was -4.94% (active). The growth (SF-268 CNS) was 42.1% (inactive), the growth (SF-295 CNS) was 54.6% (inactive) and the growth (SF-539 CNS) was 83.7% (inactive). For the same compound, the growth (UACC-257 melanoma) was 101% (inactive) and the growth (M14 melanoma) was 70.9% (inactive).
In the case of `Cc1cc(=O)oc2cc(OCC(O)CNN3C(=O)c4cccc5c(N6CCN(C)CC6)ccc(c45)C3=O)ccc12` (stereo not given), the growth (NCI-H23 lung) was 98.4% (inactive), the growth (NCI-H226 lung) was 102% (inactive) and the growth (NCI-H322M lung) was 101% (inactive). The growth (HOP-62 NSCLC) was 99.8% (inactive), the growth (NCI-H460 lung) was 99.4% (inactive) and the growth (HOP-92 NSCLC) was 68.3% (inactive). For the same compound, the growth (NCI-H522 lung) was 98.2% (inactive), the growth (A549/ATCC NSCLC) was 99.8% (inactive) and the growth (786-0 renal) was 97.8% (inactive). For the same compound, the growth (COLO 205 colon) was 87.7% (inactive), the growth (DU-145 prostate) was 96.6% (inactive) and the growth (K-562 leukemia) was 80.4% (inactive). The growth (MALME-3M melanoma) was 14.5% (inactive), the growth (MDA-MB-231 breast) was 89.3% (inactive) and the growth (RXF 393 renal) was 82.3% (inactive). For the same compound, the growth (SF-268 CNS) was 91.4% (inactive), the growth (SF-295 CNS) was 108% (inactive) and the growth (SF-539 CNS) was 81.2% (inactive). The growth (UACC-257 melanoma) was 72.9% (inactive) and the growth (M14 melanoma) was 89.7% (inactive).
In the case of `CCC(=O)c1c2c(c3ccc4c5ccccc5ccc4n13)C(=O)c1ccccc1C2=O`, the growth (NCI-H23 lung) was 44.5% (inactive), the growth (NCI-H226 lung) was 45.7% (inactive) and the growth (NCI-H322M lung) was 59.1% (inactive). For the same compound, the growth (HOP-62 NSCLC) was 81.7% (inactive), the growth (NCI-H460 lung) was 6.66% (active) and the growth (HOP-92 NSCLC) was 117% (inactive). The growth (NCI-H522 lung) was 86.8% (inactive), the growth (A549/ATCC NSCLC) was 31.7% (inactive) and the growth (786-0 renal) was 96.4% (inactive). For the same compound, the growth (COLO 205 colon) was 75.8% (inactive), the growth (DU-145 prostate) was 20.3% (inactive) and the growth (K-562 leukemia) was 96.7% (inactive). The growth (MALME-3M melanoma) was -87.5% (active), the growth (MDA-MB-231 breast) was 83% (inactive) and the growth (RXF 393 renal) was 109% (inactive). The growth (SF-268 CNS) was 95.4% (inactive), the growth (SF-295 CNS) was 65.8% (inactive) and the growth (SF-539 CNS) was 77.8% (inactive). The growth (UACC-257 melanoma) was 71.6% (inactive) and the growth (M14 melanoma) was 24.6% (inactive).
For `COC(=O)c1cc(C(C)=O)n2c3ccccc3c3ccccc3c12`, the growth (NCI-H23 lung) was 78.1% (inactive), the growth (NCI-H226 lung) was 61.3% (inactive) and the growth (NCI-H322M lung) was 104% (inactive). The growth (HOP-62 NSCLC) was 57.9% (inactive), the growth (NCI-H460 lung) was 110% (inactive) and the growth (HOP-92 NSCLC) was 28.1% (inactive). The growth (NCI-H522 lung) was 86.4% (inactive), the growth (A549/ATCC NSCLC) was 96.9% (inactive) and the growth (786-0 renal) was 36.6% (inactive). The growth (COLO 205 colon) was 108% (inactive), the growth (DU-145 prostate) was 67% (inactive) and the growth (K-562 leukemia) was 85.9% (inactive). The growth (MALME-3M melanoma) was 84.6% (inactive), the growth (MDA-MB-231 breast) was 33.2% (inactive) and the growth (RXF 393 renal) was 11.8% (inactive). For the same compound, the growth (SF-268 CNS) was 59.5% (inactive), the growth (SF-295 CNS) was 56% (inactive) and the growth (SF-539 CNS) was 28.5% (inactive). For the same compound, the growth (UACC-257 melanoma) was 118% (inactive) and the growth (M14 melanoma) was 72.1% (inactive).
With `COC(=O)c1ccc(-c2c(-c3ccccc3)c(F)c3oc(C(=O)OC)c(N)c3c2-c2ccccc2)cc1` the growth (NCI-H23 lung) was 87% (inactive), the growth (NCI-H226 lung) was 100% (inactive) and the growth (NCI-H322M lung) was 97.1% (inactive). The growth (HOP-62 NSCLC) was 94% (inactive), the growth (NCI-H460 lung) was 99.7% (inactive) and the growth (HOP-92 NSCLC) was 85.1% (inactive). The growth (NCI-H522 lung) was 83.4% (inactive), the growth (A549/ATCC NSCLC) was 98.9% (inactive) and the growth (786-0 renal) was 103% (inactive). The growth (COLO 205 colon) was 99.7% (inactive), the growth (DU-145 prostate) was 104% (inactive) and the growth (K-562 leukemia) was 85.1% (inactive). For the same compound, the growth (MALME-3M melanoma) was 99.9% (inactive), the growth (MDA-MB-231 breast) was 99.3% (inactive) and the growth (RXF 393 renal) was 95.6% (inactive). The growth (SF-268 CNS) was 91.6% (inactive), the growth (SF-295 CNS) was 89.7% (inactive) and the growth (SF-539 CNS) was 90% (inactive). For the same compound, the growth (UACC-257 melanoma) was 111% (inactive) and the growth (M14 melanoma) was 98.2% (inactive).
`COc1ccc(N=Nc2c(N)nn3c(N)c(C#N)c(-c4ccccc4)nc23)cc1` was tested, and the growth (NCI-H23 lung) was 32.3% (inactive), the growth (NCI-H226 lung) was 0.868% (active) and the growth (NCI-H322M lung) was 45.7% (inactive). For the same compound, the growth (HOP-62 NSCLC) was -1.62% (active), the growth (NCI-H460 lung) was 16.1% (inactive) and the growth (HOP-92 NSCLC) was -9.66% (active). The growth (NCI-H522 lung) was -4.5% (active), the growth (A549/ATCC NSCLC) was 53.1% (inactive) and the growth (786-0 renal) was 13.8% (inactive). For the same compound, the growth (COLO 205 colon) was 80.8% (inactive), the growth (DU-145 prostate) was 24.4% (inactive) and the growth (K-562 leukemia) was 71.8% (inactive). The growth (MALME-3M melanoma) was 28.5% (inactive), the growth (MDA-MB-231 breast) was 9.1% (active) and the growth (RXF 393 renal) was 8.34% (active). The growth (SF-268 CNS) was 11.6% (inactive), the growth (SF-295 CNS) was 39.4% (inactive) and the growth (SF-539 CNS) was -3.46% (active). The growth (UACC-257 melanoma) was 71% (inactive) and the growth (M14 melanoma) was 74.2% (inactive).
With `O=C1C=CC(=CC=C2N(Cc3ccc4ccccc4c3)c3ccccc3N2Cc2ccc3ccccc3c2)C=C1` the growth (NCI-H23 lung) was 5.96% (active) and 26.9% (inactive), the growth (NCI-H226 lung) was 47.1% (inactive) and 48% (inactive) and the growth (NCI-H322M lung) was 49.3% (inactive) and 59.1% (inactive). For the same compound, the growth (HOP-62 NSCLC) was 37.3% (inactive) and 45.3% (inactive), the growth (NCI-H460 lung) was 15.7% (inactive) and 10.4% (inactive) and the growth (HOP-92 NSCLC) was 3.18% (active) and -22.2% (active). For the same compound, the growth (NCI-H522 lung) was -12.5% (active) and 17.7% (inactive), the growth (A549/ATCC NSCLC) was 30.5% (inactive) and 46.4% (inactive) and the growth (786-0 renal) was 51.2% (inactive) and 69.2% (inactive). For the same compound, the growth (COLO 205 colon) was -29.1% (active) and 0.579% (active), the growth (DU-145 prostate) was 43.2% (inactive) and 32.7% (inactive) and the growth (K-562 leukemia) was 13.5% (inactive) and 6.33% (active). For the same compound, the growth (MALME-3M melanoma) was 4.02% (active) and 3.15% (active), the growth (MDA-MB-231 breast) was -40.7% (active) and -24.6% (active) and the growth (RXF 393 renal) was 31.6% (inactive) and 30.9% (inactive). For the same compound, the growth (SF-268 CNS) was 67.5% (inactive) and 56.8% (inactive), the growth (SF-295 CNS) was 39.3% (inactive) and 58.2% (inactive) and the growth (SF-539 CNS) was 15.5% (inactive) and 16.9% (inactive). The growth (UACC-257 melanoma) was -0.845% (active) and 20.9% (inactive) and the growth (M14 melanoma) was 20.8% (inactive) and 29.8% (inactive).
